Results from PubChem BioAssay (NCI).
Compounds without any hit were thinned out: in the full panel of roughly 83,000, 20% have a hit.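 Percent growth is the endpoint: 0 to 100 indicates growth inhibition (40 means 60% inhibition), 0 means no net growth, and negative values indicate cell death.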 A number with no mark means an inactive call. Calls of active or inactive are those of the source. Rule for the calls: active = growth percent below 10; inactive = the rest.

Legend:
Experiment in all cases: NCI-60 one-dose screen, 48 h (100 = growth as untreated, 0 = no growth, -100 = all killed)
Conditions in all cases: 10 µM unless noted
[1] = tested on: SR leukemia
[2] = tested on: RPMI-8226 leukemia
[3] = tested on: OVCAR-8 ovarian
[4] = tested on: OVCAR-5 ovarian
[5] = tested on: OVCAR-4 ovarian
[6] = tested on: SK-OV-3 ovarian
[7] = tested on: IGROV1 ovarian
[8] = tested on: OVCAR-3 ovarian
[9] = tested on: HS 578T breast
[10] = tested on: NCI/ADR-RES ovarian

| SMILES | growth [1] | growth [2] | growth [3] | growth [4] [%] | growth [5] | growth [6] | growth [7] | growth [8] | growth [9] | growth [10] [%] |
| --- | --- | --- | --- | --- | --- | --- | --- | --- | --- | --- |
| CC(=O)OCc1nc(C#N)c(N(C)C)o1 | 92.2% | 99.6% | 94.1% | 86.9 | 100% | 90.1% | 95% | 99.1% | 99.4% | 103 |
| CN1CCN(c2ccc(NC(=O)c3nc4ccc5[nH]ncc5c4c4c3CCCC4)cc2C(F)(F)F)CC1 | 13.6% | 24.1% | 3.3% (active) | 85.5 | 65.2% | 100% | 4.75% (active) | 11.5% | 77.6% | 70 |
| C=CCc1c(O)c(C(=O)/C=C/c2ccc(Cl)cc2)c(OC)c2ccoc12 | 17.7% | 8.82% (active) | 42.6% | 100 | 57.3% | 66.4% | 43.3% | 32.8% | 81% | 39.1 |
| Cc1cccc(N2CCN(CC(O)COc3ccc(Cl)cc3)CC2)c1 (centres undefined) | 79.7% | 77.6% | 98.8% | 116 | 115% | -100% (active) | 92.7% | 111% | 115% | 105 |
| CC1=NN(c2nc(SCC(=O)Nc3nc4ccc(C)cc4s3)nc(-c3ccccc3)c2C#N)C(=O)C1 | 87.2% | 110% | 102% | 92.6 | 101% | 106% | 83.5% | 108% | 90.5% | 100 |
| CCC(=C(c1ccc(OCCN2CCCC2)cc1)c1ccc(OCCN2CCCC2)cc1)c1ccc(Cl)cc1 | -40.5% (active) | -44.1% (active) | -7.08% (active) | 19.5 | -43.4% (active) | 84.8% | -20.2% (active) | -57.6% (active) | -47.4% (active) | 10.5 |
| Brc1ccc(-n2cc(-c3nn[nH]n3)c(-c3cccs3)n2)cc1 | 110% | 99.3% | 98.8% | 100 | 100% | 93.5% | 93.2% | 105% | 96.3% | 107 |
| CC1=C(C(=O)OC(C)C)C(c2ccc3c(c2)OCO3)NC(=S)N1 (centres undefined) | 103% | 87.7% | 102% | 105 | 98.4% | 105% | 99.9% | 121% | 97.3% | 101 |
| CCN(CC)CCNC(=O)c1cn2ncnc(Oc3ccc(NC(=O)Nc4ccc(Cl)c(C(F)(F)F)c4)c(F)c3)c2c1C | -32.3% (active) | -16.6% (active) | 45.4% | 54.6 | 6.15% (active) | 82% | -36.6% (active) | -3.03% (active) | -7.92% (active) | 56.8 |
| O=C1N[C@@H]2NC(=[N+]3CCOCC3)N[C@@H]2N1 | 111% | 106% | 105% | 97.9 | 107% | 104% | 104% | 117% | 98.2% | 102 |
| CC(=O)n1nc(C(=O)OC(C)C)c2cc(C)c(C)cc21 | 84.6% | 85% | 96.8% | 118 | 2.77% (active) | 98.6% | 106% | 108% | 96.6% | 101 |
| CCOC(=O)C#Cc1c(C(=O)OCC)nnn1[C@@H]1O[C@H](CO)[C@H]2OC3(CCCCC3)O[C@H]21 | -8.98% (active) | 14.2% | 95.3% | 105 | 56% | 98.1% | 96% | 4.07% (active) | 89.7% | 100 |
| O=[N+]([O-])/C(=C/C=C/c1ccccc1)c1ccccc1 | 26.5% | 35.8% | 77.6% | 87.9 | 77.2% | 97.1% | -4.26% (active) | – | 56.8% | 78.3 |
